Screening data deposited in PubChem by National Center for Advancing Translational Sciences (NCATS).
ATXN viability = viability counter-screen for ATXN expression inhibitors. S2 cells (HEK-293 line with an ATXN2-luciferase reporter) viability, CellTiter-Fluor protease fluorescence, 24 h. Potency, µM (series often up to 56.7 µM), most hits filed as cytotoxic. 400,000 compounds, 0.49% hits; also: nearly all actives have a fitted effect of over 40% in size
TGFb SMAD3 inh = inhibitors of TGF-b signaling. HepG2 CAGA-GFP TGF-b/SMAD3 reporter, GFP fluorescence, 18 h; TGF-beta stimulated, 500 pg/mL final. Potency, µM (highest dose often 46.1 µM), most hits filed as inhibitors. 410,000 compounds, 1.2% hits; also: nearly all actives have a fitted effect of over 65% in size
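HEPG2 CAGA-GFP reporter cells (1000/well, DMEM with 1% FBS) received compounds, then recombinant TGF-beta at 500 pg/mL final for 18 hours at 37 degrees C. Per-cell GFP summed per well was normalised to unstimulated and stimulated DMSO controls before curve fitting.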
ATXN2 expr inh = ATXN2 expression inhibition; HEK-293 ATXN2-luciferase reporter, luminescence, 24 h; Potency, µM (series often up to 57 µM), usual class: inhibitors; 360,000 compounds, 0.72% hits; AID 1745845; also: nearly all actives have a fitted effect of over 55% in size
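qHTS (up to 57 uM final) was run with 24 h compound exposure of reporter cells at 37 °C. Each well was multiplexed: SteadyGlo luminescence measured ATXN2-luciferase expression after a fluorogenic Gly-Phe-AFC viability readout (25 uM final).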
HepG2 viability = HepG2 cytotoxicity, counter-screen for TGF-b inhibitors. HepG2 CAGA-GFP viability, ATP luminescence, 18 h. Potency, µM (highest dose often 46.1 µM), actives largely listed as cytotoxic. 410,000 compounds, 0.76% hits. AID 588856
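HepG2 CAGA-GFP cells (1000/well, DMEM with 1% FBS) received compound, then TGF-beta at 500 pg/mL final, and were incubated 18 hours at 37 degrees C. Viability was read by CellTiter-Glo luminescence. Media-only wells were set as complete cell-killing and DMSO as no toxicity.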
DT40 TDP1 no CPT = qHTS for Inhibitors of human tyrosyl-DNA phosphodiesterase 1 (TDP1): qHTS in cells in absence of CPT; DT40 Tdp1-/- hTDP1 cells, no CPT, ATP luminescence, 48 h; Potency, µM (titrated, usually from 46.2 µM), usual class: inhibitors; 420,000 compounds, 15% hits; also: nearly all actives have a fitted effect of over 55% in size
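DT40 Tdp1-/-;hTDP1 cells, no CPT (DMSO vehicle only), 400 cells/well; compounds pin-transferred; ≥48 hr, 37 °C; CellTiter-Glo 30 min RT dark, luminescence read.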
DT40 TDP1 CPT = growth inhibition of DT40 Tdp1-/-;hTDP1 cells with camptothecin (screen for TDP1 inhibitors); chicken DT40 Tdp1-/-;hTDP1 cells + 20 nM CPT, ATP luminescence, 48 h; 420,000 compounds, 12% hits; AID 686979; Potency, µM (doses to about 46.2 µM), usual class: inhibitors; also: nearly all actives have a fitted effect of over 55% in size
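Chicken DT40 Tdp1-/- cells stably complemented with human TDP1 were seeded at 400 cells/well in medium containing 20 nM camptothecin, exposed to pin-transferred compounds, and grown at 37 °C for at least 48 hr. Viability was read as ATP luminescence.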
Hits are given with their value; – = inactive; ? = inconclusive; · = no result given; ! = not confirmed by another sample; [ ] = dose if it differs, or a comment. Hits are enriched below; roughly 17% of the tested compounds scored in any of these assays. Calls follow the shape of the dose curve; as a rule, active = well fitted curve in the direction sought with a large enough effect; inconclusive = small, poorly fitted or top-dose-only effect, or another doubt; inactive = no such curve, though single readings can be large; an effect the other way counts as inactive or inconclusive.

SMILES	ATXN viability	TGFb SMAD3 inh	ATXN2 expr inh	HepG2 viability	DT40 TDP1 no CPT	DT40 TDP1 CPT
CCOC(=O)c1sc(=NC(=O)CCS(=O)(=O)c2ccccc2)n(C)c1C	–	–	–	–	–	–
O=C(Nc1cccc(NS(=O)(=O)c2ccc(S(=O)(=O)NC3CC3)cc2)c1)c1ccccn1	–	–	–	–	?	–
Cc1ccc(O)c(C(CC(=O)NCC2(c3ccccc3)CCCC2)c2ccccc2)c1 (centres undefined)	·	·	·	–	?	?
COc1cc(C(=O)N(Cc2cc3ccc(C)cc3nc2N(C)C)C2CC2)cc(OC)c1OC	–	·	·	·	?	–[9.04 µM]
Cc1cc(C)cc(N2C(=O)CC(c3ccccc3)CC2=O)c1	–	–	–	–	–	–
CCCOc1ccc(C(=O)N(Cc2ccco2)Cc2ccco2)cc1	·	–	·	–	?	?
COc1cc(-c2cc(C(=O)N(C)Cc3ccccc3)c3ccccc3n2)cc(OC)c1OC	–	–	–	–	15µM	15µM
COc1cc(Cl)c(C)cc1NC(=O)COC(=O)C1=NN(c2ccccc2)C(=O)CC1	–	–	–	–	–	–
Cn1c(SCC2CCCO2)nnc1-c1cccc([N+](=O)[O-])c1 (centres undefined)	–	–	–	–	–	–
COCCCNc1oc(-c2ccccc2F)nc1C#N	–	–	–	–	–	?
Cc1ccc2c(c1)CN(CCNC(=O)c1n[nH]c3c1CCCC3)CC(C)O2 (centres undefined)	–	·	·	·	–	?
CC(C)CCNC(=O)C1(C)CCN1Cc1ccc2ccccc2c1 (centres undefined)	–	?	–	–	23µM	?
CCOc1ccc(S(=O)(=O)c2ccc(C)cc2)c2c1no[n+]2[O-]	?	–	·	–	18µM	15µM
COc1ccc(CCNC(=S)Nc2cccc3ccccc23)cc1	–	?	–	–	16.4µM	?
COc1cccc(N2CCc3c(C)nc4ccc(Cl)cc4c32)c1	·	?	?	–	7.3µM	10µM
O=C(Cc1ccc(F)cc1)Nc1nnc2n1CCS2	–	–	–	–	–	–
FC(F)(F)c1ccccc1Cc1c(-c2ccc(Cl)cc2)nc2c3ccccc3ccn12	–	·	–	·	26µM	?
CC(C)[C@H](NC(=O)c1ccco1)C(=O)NC12CC3CC(CC(C3)C1)C2	–	–	–	–	–	?
CCN(CC)c1c(C)nc2ccc(C(=O)N3CCN(C(=O)c4ccco4)CC3)cn12	–	–	–	–	–	–
Cc1ccc(S(=O)(=O)CCC(=O)NCCN2C(=O)S/C(=C/c3ccc(F)cc3)C2=O)cc1	?	–	–	–	18µM	23µM
CC(=O)N1CCC[C@H]1C(=O)NCC1Cc2cc(-c3cnccn3)cc(Cl)c2O1 (some centres undefined)	–	·	·	·	–	–
CCOC(=O)c1ccc(NC(=O)CC2COc3ccccc3O2)cc1 (centres undefined)	–	–	–	–	1µM	–
OCC1(CCc2ccccc2)CCN(C/C=C/c2ccccc2)CC1	–	–	–	–	–	–
CCCCCCCC(=O)Nc1cc(C(=O)NCCC)ccc1N1CCC2(CC1)CC(c1ccccc1)=NO2	–	–	–	–	12µM	?
CCCCn1c(N)c(N(CC(C)C)C(=O)C2CC(=O)N(c3ccc(CC)cc3)C2)c(=O)[nH]c1=O (centres undefined)	–	–	–	–	–	–
SMILES	ATXN viability	TGFb SMAD3 inh	ATXN2 expr inh	HepG2 viability	DT40 TDP1 no CPT	DT40 TDP1 CPT
CC(C)Oc1cccc(NC(=O)C2CCN(S(=O)(=O)Cc3ccccc3)CC2)c1	–	–	–	–	?	13µM
O=C(N/N=C/c1ccc[nH]1)c1sc2ccccc2c1Cl	–	?	–	–	13µM	13µM
Brc1cccc(-c2nc3cccnc3nc2-c2cccc(Br)c2)c1	–	–	–	–	16µM	?
COc1ccc(-c2nc(C#N)c(N3CCC(C)CC3)o2)cc1	–	–	–	–	13µM	?
O=C(c1ccc(F)c(F)c1)N1CCOc2ccc(CN3CCN(Cc4ccccn4)CC3)cc2C1	–	·	·	·	–	–[9.04 µM]
O=S(=O)(c1ccc(Cl)cc1)N1CCC(c2ccncc2)CC1	·	–	·	–	?	?
Cc1ccc2ncc(C(=O)NCc3ccccc3Cl)c(=O)n2c1	–	–	–	–	–	–
COCCCNC(=O)c1ccc(Cn2c(=O)c3ccccc3n(CC(=O)NCCc3ccc(OC)c(OC)c3)c2=O)cc1	–	–	–	–	18.4µM	23.1µM
CCN(CC)S(=O)(=O)c1ccc(C)c(C(=O)Oc2cccc(-c3cnc4ccccc4n3)c2)c1	–	–	–	–	20.6µM	?
CCC(CC)NC(=O)Nc1ccccc1C(F)(F)F	–	–	–	–	–	–
CC1CCN(C(=O)Cn2nnc(-c3ccc(N)cc3)n2)CC1	–	–	–	–	–	–
Cc1ccc(N2C(=O)N3[C@H]4c5ccccc5OC[C@@H]4[C@@H](c4ccccc4)[C@@]3(C)C2=O)cc1	–	–	–	–	–	–
CCCCC(=O)Nc1nnc(SCC(=O)NC2CCCC2)s1	–	–	–	–	–	–
COc1cc(C(C(=O)NC2CCCCC2)N(Cc2cccs2)C(=O)Cc2c[nH]c3ccccc23)cc(OC)c1OC (centres undefined)	–	?	–	–	20.6µM	23.1µM
CC(C)c1ccc(S(=O)(=O)N2CCN(C(=O)c3cc([N+](=O)[O-])ccc3N3CCOCC3)CC2)cc1	–	–	–	–	–	?
COc1cc(C)ccc1OC(C)C(=O)Nc1ccc(N2CCCCC2)cc1 (centres undefined)	–	–	–	–	13µM	?
CCCNc1nc2c(c(=O)[nH]c(=O)n2C)n1CCCc1ccccc1	–	–	–	–	–	–
COc1ccc(-n2nnnc2S(=O)(=O)CC(=O)N2CCCCC2)cc1	10µM	?	12.6µM	12.6µM	1.46µM	2.59µM
O=[N+]([O-])c1ccc(N2CCN(S(=O)(=O)c3ccc(Cl)cc3)CC2)cc1NCC1CCCO1 (centres undefined)	–	–	–	–	–	–
